Test results from the supplement of paper PMC3545927.
This is one part of the list. How many sequences the whole screen found active is unknown.

B1: HC2306 (peptide)
chain: CAMVPCHRPSAGNASASA
B2: HC95 (peptide)
chain: CAVVCSSMSYAGNASASA
B3: HC1358 (peptide)
chain: CAPGDPDLSDAGNASASA
B4: FS-2291 (peptide)
chain: CARQKRQLWDAGNASASA
B5: FS-2360 (peptide)
chain: CARQKRAVATAGNASASA
B6: HC459 (peptide)
chain: CACGSGPWITAGNASASA
B7: FS-2756 (peptide)
chain: CARQKRQNKEAGNASASA
B8: FS-3202 (peptide)
chain: CARQKRAWITAGNASASA
B9: HC528 (peptide)
chain: CALWMMLLISAGNASASA
B10: HC1050 (peptide)
chain: CASTLPGNPAAGNASASA
B11: FS-2814 (peptide)
chain: CARSRRAQPPAGNASASA
B12: FS-2607 (peptide)
chain: CARSRRCLRDAGNASASA
B13: FS-2239 (peptide)
chain: CARSRRALPPAGNASASA
B14: FS-2817 (peptide)
chain: CARSRRKLMVAGNASASA
B15: FS-2187 (peptide)
chain: CARSRRCTCFAGNASASA
B16: FS-3211 (peptide)
chain: CARSRRWKVKAGNASASA
B17: FS-2382 (peptide)
chain: CARSRRNVVMAGNASASA

Molecular target: furin, P09958
Experiment: furin cleavage Z-score vs untreated control; higher = more cleavage, active = 3.5 or more, inactive = 1 or less, 8 variable residues between constant flanks
Outline: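 Read counts from sequencing released DNA gave abundance for each bead-bound 8-mer peptide–cDNA fusion cut by purified furin over 7.5, 15 or 30 min. The cleavage Z-score compares log counts with furin-free reactions after lowess adjustment and median absolute deviation scaling.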
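Further: purified furin at 1:10 enzyme:substrate in 50 mM HEPES pH 7.5.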

furin, P09958, sequence (P09958 whole entry): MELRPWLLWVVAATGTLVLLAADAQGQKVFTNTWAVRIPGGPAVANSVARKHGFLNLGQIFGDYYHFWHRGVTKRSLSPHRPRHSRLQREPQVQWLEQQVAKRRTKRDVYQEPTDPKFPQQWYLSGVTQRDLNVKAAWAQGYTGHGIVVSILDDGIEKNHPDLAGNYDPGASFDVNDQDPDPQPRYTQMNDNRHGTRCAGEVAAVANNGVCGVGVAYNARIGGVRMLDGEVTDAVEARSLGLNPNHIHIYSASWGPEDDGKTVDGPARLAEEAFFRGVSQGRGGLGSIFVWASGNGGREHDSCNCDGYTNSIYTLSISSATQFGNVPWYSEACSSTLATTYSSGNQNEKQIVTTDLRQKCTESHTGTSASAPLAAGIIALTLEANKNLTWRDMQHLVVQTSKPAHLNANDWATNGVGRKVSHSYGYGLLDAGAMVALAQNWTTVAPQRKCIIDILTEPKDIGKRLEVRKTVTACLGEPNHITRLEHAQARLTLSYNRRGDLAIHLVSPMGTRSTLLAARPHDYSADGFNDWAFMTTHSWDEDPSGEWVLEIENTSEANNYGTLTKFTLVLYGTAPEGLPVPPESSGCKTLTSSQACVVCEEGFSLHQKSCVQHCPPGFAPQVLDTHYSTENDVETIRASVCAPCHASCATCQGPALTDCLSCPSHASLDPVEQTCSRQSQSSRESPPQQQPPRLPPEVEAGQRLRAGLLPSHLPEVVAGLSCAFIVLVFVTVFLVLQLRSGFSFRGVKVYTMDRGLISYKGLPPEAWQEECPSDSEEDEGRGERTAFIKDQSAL

Sequence | furin cleavage Z-score (7.5 min) | furin cleavage Z-score (15 min) | furin cleavage Z-score (30 min)
B1 | 1.55 | 0.971 (inactive) | 1.19
B2 | -0.171 (inactive) | 0.902 (inactive) | 0.436 (inactive)
B3 | -0.316 (inactive) | -0.713 (inactive) | -1.52 (inactive)
B4 | 5.3 (active) | 8.17 (active) | 8.7 (active)
B5 | 9.36 (active) | 11.9 (active) | 7.99 (active)
B6 | -1.7 (inactive) | -2.37 (inactive) | -1.44 (inactive)
B7 | 1.89 | 0.961 (inactive) | 3.45
B8 | 2.68 | 3.79 (active) | 6.77 (active)
B9 | -0.863 (inactive) | -0.739 (inactive) | -0.913 (inactive)
B10 | -1.13 (inactive) | 0.099 (inactive) | -1.54 (inactive)
B11 | 3.03 | 4.42 (active) | 4.27 (active)
B12 | 4.81 (active) | 5.74 (active) | 5.33 (active)
B13 | 7.76 (active) | 7.46 (active) | 7.12 (active)
B14 | -1.98 (inactive) | -0.17 (inactive) | -0.107 (inactive)
B15 | -0.747 (inactive) | -0.988 (inactive) | -0.963 (inactive)
B16 | 1.85 | -0.535 (inactive) | 0.212 (inactive)
B17 | 5.51 (active) | 8.6 (active) | 7.9 (active)
